Test results reported in PubChem BioAssay (NCI).
Several values for one entry are separate records, joined by “and”; a condition that tells them apart may be missing. Equal values may be shown once. The panel holds about 83,000 compounds, 20% with a hit somewhere; the sample as a whole holds those more often.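 Plates (96-well) were seeded with cells, treated with compound at one concentration, and incubated for 48 hours before percent growth was determined.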 Activity calls are given as the source filed them. The calls were made as follows: active = growth percent below 10; inactive = the rest.

Key:
Assay in all cases: NCI-60 one-dose screen, 48 h (100 = growth as untreated, 0 = no growth, -100 = all killed)
Details in all cases: 10 µM unless noted
T-47D breast = tested on: T-47D breast
BT-549 breast = tested on: BT-549 breast
MDA-MB-435 melanoma = tested on: MDA-MB-435 melanoma
SW-620 colon = tested on: SW-620 colon
MCF7 breast = tested on: MCF7 breast
HCT-116 colon = tested on: HCT-116 colon
HCC-2998 colon = tested on: HCC-2998 colon
KM12 colon = tested on: KM12 colon

Measured: growth

CCOP(=O)(OCC)/C(C#N)=C/c1c(C)[nH]c2ccccc12
inactive: T-47D breast 85.1% | BT-549 breast 98.3% | MDA-MB-435 melanoma 12.9% | SW-620 colon 98.2% | MCF7 breast 96.2% | HCT-116 colon 101% | HCC-2998 colon 107% | KM12 colon 100%

CCOc1ccc(/C=C\C(=O)O)cc1
inactive: T-47D breast 122% | BT-549 breast 125% | MDA-MB-435 melanoma 107% | SW-620 colon 101% | MCF7 breast 95.2% | HCT-116 colon 119% | HCC-2998 colon 109% | KM12 colon 106%

O=C1C2=C(Nc3cc(Cl)ccc3N2)OC1c1c[nH]c2ccc(COc3ccccc3)cc12 (stereo unspecified)
inactive: T-47D breast 68.4% | BT-549 breast 26.7% | MDA-MB-435 melanoma 84.6% | SW-620 colon 85% | MCF7 breast 64.2% | HCT-116 colon 72.4% | HCC-2998 colon 83.7% | KM12 colon 87.1%

C=CCN1C(=O)c2ccccc2C1=O
inactive: T-47D breast 118% | BT-549 breast 96.8% | MDA-MB-435 melanoma 106% | SW-620 colon 98.5% | MCF7 breast 98.6% | HCT-116 colon 99.2% | HCC-2998 colon 104% | KM12 colon 110%

N#Cc1c(N)nc2c(c(-c3ccc(Cl)cc3)nn2-c2ccccc2)c1C#N
inactive: T-47D breast 97.4% [100 µM] | BT-549 breast 94.2% [100 µM] | MDA-MB-435 melanoma 104% [100 µM] | SW-620 colon 107% [100 µM] | MCF7 breast 97.1% [100 µM] | HCT-116 colon 94.7% [100 µM] | HCC-2998 colon 111% [100 µM] | KM12 colon 103% [100 µM]

O=c1[nH]nnc2cc(Cl)ccc12
inactive: T-47D breast 106% and 98.4% | BT-549 breast 110% | MDA-MB-435 melanoma 104% and 102% | SW-620 colon 95.3% and 99.8% | MCF7 breast 114% and 94.5% | HCT-116 colon 104% and 103% | HCC-2998 colon 109% and 98.7% | KM12 colon 101% and 102%

CCCCNC(=O)c1ccccc1C
inactive: T-47D breast 96.9% | BT-549 breast 94.1% | MDA-MB-435 melanoma 97.9% | SW-620 colon 104% | MCF7 breast 89.8% | HCT-116 colon 90.2% | HCC-2998 colon 88.3% | KM12 colon 101%

CC(C)(C)C1=CC(=O)C(C(C)(C)C)=CC1=O
inactive: T-47D breast 79.2% and 112% | BT-549 breast 91.7% and 110% | MDA-MB-435 melanoma 97.8% and 110% | SW-620 colon 106% and 104% | MCF7 breast 86.5% and 97.2% | HCT-116 colon 88.5% and 105% | HCC-2998 colon 94.4% and 101% | KM12 colon 110%

COC(=O)c1nc(=S)[nH]c(C(=O)OC)c1C(=O)c1ccccc1
inactive: T-47D breast 107% | BT-549 breast 124% | MDA-MB-435 melanoma 107% | SW-620 colon 108% | MCF7 breast 94.2% | HCT-116 colon 126% | HCC-2998 colon 116% | KM12 colon 114%

Cn1c(N)c(N=O)c(=O)n(C)c1=O
inactive: T-47D breast 105% and 99.8% | BT-549 breast 111% and 96.8% | MDA-MB-435 melanoma 109% and 102% | SW-620 colon 106% and 101% | MCF7 breast 98.1% and 99.5% | HCT-116 colon 102% and 90.8% | HCC-2998 colon 106% | KM12 colon 106% and 94.8%

OCc1cccc(F)c1
inactive: T-47D breast 94.6% | BT-549 breast 104% | MDA-MB-435 melanoma 98.6% | SW-620 colon 50% | MCF7 breast 62.1% | HCT-116 colon 55.2% | HCC-2998 colon 99.4% | KM12 colon 108%

CC(=O)C[n+]1ccccc1Sc1ccc(Cl)cc1
inactive: T-47D breast 84.8% | BT-549 breast 30% | MDA-MB-435 melanoma 78% | SW-620 colon 91.6% | MCF7 breast 65% | HCT-116 colon 81.5% | HCC-2998 colon 128% | KM12 colon 79.2%

CCCCOC1NC(=O)NC(=O)C1(F)C(=O)OCC (stereo unspecified)
inactive: T-47D breast 80.5% and 74.7% | BT-549 breast 57.3% and 59.5% | MDA-MB-435 melanoma 56.9% and 53.4% | SW-620 colon 94.6% and 76.7% | MCF7 breast 46.6% and 27.8% | HCT-116 colon 64.5% and 43.6% | HCC-2998 colon 45.5% and 26.1% | KM12 colon 60.2% and 49.4%

NCCSSC/C=C\CSSCCN
inactive: T-47D breast 86.4% | BT-549 breast 100% | MDA-MB-435 melanoma 105% | SW-620 colon 102% | MCF7 breast 97.2% | HCT-116 colon 94.3% | HCC-2998 colon 112% | KM12 colon 102%

Cc1ccc(NC(=S)N/C=C(\c2ccccc2)S(=O)Cc2ccccc2)c(C)c1 (stereo unspecified)
inactive: T-47D breast 77.4% | BT-549 breast 99.3% | MDA-MB-435 melanoma 97.9% | SW-620 colon 98% | MCF7 breast 90.3% | HCT-116 colon 100% | HCC-2998 colon 105% | KM12 colon 102%

CC(C)(C(=O)c1cccnc1)c1cccnc1
inactive: T-47D breast 96.2% and 111% | BT-549 breast 103% and 136% | MDA-MB-435 melanoma 98.6% and 122% | SW-620 colon 105% and 106% | MCF7 breast 102% and 93.8% | HCT-116 colon 108% and 111% | HCC-2998 colon 102% | KM12 colon 101% and 113%

O=C1C=CC[C@H](/C=C/c2ccccc2)O1
67.9% (inactive) and 9.64% (active): T-47D breast
inactive: HCC-2998 colon 26.1% and 32.3% | KM12 colon 43.1% and 35.6%
17.5% (inactive) and 4.07% (active): MDA-MB-435 melanoma
16.4% (inactive) and -39.2% (active): SW-620 colon
24.9% (inactive) and 4.24% (active): BT-549 breast
active: MCF7 breast 0.837% and 1.92% | HCT-116 colon 5.79% and -18.5%

CC1=CC(=O)c2cccc(NC3=NCCO3)c21
inactive: T-47D breast 90.3% | BT-549 breast 101% | MDA-MB-435 melanoma 98.4% | SW-620 colon 95.2% | MCF7 breast 98.6% | HCT-116 colon 97.9% | HCC-2998 colon 104% | KM12 colon 97.7%

COc1ccc2nccc(Cl)c2c1
inactive: T-47D breast 122% | BT-549 breast 98.4% | MDA-MB-435 melanoma 108% | SW-620 colon 101% | MCF7 breast 98.5% | HCT-116 colon 103% | HCC-2998 colon 115% | KM12 colon 92.8%

CCOC(=O)NC(N)=O
inactive: T-47D breast 104% and 107% | BT-549 breast 96% and 110% | MDA-MB-435 melanoma 101% and 99% | SW-620 colon 107% and 111% | MCF7 breast 103% and 107% | HCT-116 colon 99.3% and 99.5% | HCC-2998 colon 103% | KM12 colon 112%

CN(C)c1ccc(C(=N)c2ccc(N(C)C)cc2)cc1
10.1% (inactive) and 2.28% (active): MCF7 breast
active: MDA-MB-435 melanoma -7.96% and -36.7%
9.98% (active) and 17.7% (inactive): SW-620 colon
inactive: T-47D breast 16.9% and 33.1% | BT-549 breast 70.1% and 40.6% | HCT-116 colon 18.5% and 11.9% | HCC-2998 colon 52.4% and 48% | KM12 colon 14.4% and 18.7%

COC1C(OC(N)=O)C(O)C(Oc2ccc3c(O)c(NC(=O)c4ccc(O)c(CC=C(C)C)c4)c(=O)oc3c2C)OC1(C)C (stereo unspecified)
inactive: T-47D breast 106% and 94.8% | BT-549 breast 112% and 97.8% | MDA-MB-435 melanoma 98.6% and 98.8% | SW-620 colon 104% and 92.7% | MCF7 breast 96.8% and 93.4% | HCT-116 colon 96.8% and 101% | HCC-2998 colon 107% and 96.6% | KM12 colon 110% and 101%

CCCC(=O)Oc1ccc2ccccc2c1
inactive: T-47D breast 92.2% | MDA-MB-435 melanoma 106% | SW-620 colon 92.1% | MCF7 breast 101% | HCT-116 colon 101% | HCC-2998 colon 97.9%

COc1cc(NCCCCCCCNC(C)C)c2nccc(C)c2c1
inactive: T-47D breast 59.9% | BT-549 breast 85.7% and 64.2% | SW-620 colon 98% and 73% | HCT-116 colon 73.3% and 50.4% | HCC-2998 colon 67.2% and 61.5% | KM12 colon 92.6% and 73.1%
93.9% (inactive) and 7.03% (active): MDA-MB-435 melanoma
active: MCF7 breast -1.6% and -9.72%

CC(C)(C)OC(=O)c1ccc(NCc2cc(O)ccc2O)cc1
inactive: MDA-MB-435 melanoma 20% | SW-620 colon 18.9% | MCF7 breast 29.5% | HCT-116 colon 36.2% | HCC-2998 colon 113%
active: T-47D breast -67.5% | BT-549 breast -17.6% | KM12 colon 8.14%

Cc1nc2c(=O)[nH]c(=S)[nH]c2[nH]c1=O
inactive: T-47D breast 112% and 102% | BT-549 breast 118% and 105% | MDA-MB-435 melanoma 107% and 102% | SW-620 colon 105% and 101% | MCF7 breast 101% and 99.9% | HCT-116 colon 108% and 105% | HCC-2998 colon 102% and 106% | KM12 colon 109%
